# Data taken from PubChem BioAssay AID1974 (The Scripps Research Institute Molecular Screening Center, 2009).
# Hit rate of the full screen: of about 300,000 compounds, about 3,200 (1.1%) were called active.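 How the source made its calls: active means inhibition above the campaign mean inhibition plus 3 SD (cut at about 35% in these data); inactive means the rest.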 Shown is part of a subset that was picked to be rich in actives.
# Target: Glutathione S-transferase omega-1 (Homo sapiens) (UniProt P78417)
# Sequence (P78417 whole entry, looked up): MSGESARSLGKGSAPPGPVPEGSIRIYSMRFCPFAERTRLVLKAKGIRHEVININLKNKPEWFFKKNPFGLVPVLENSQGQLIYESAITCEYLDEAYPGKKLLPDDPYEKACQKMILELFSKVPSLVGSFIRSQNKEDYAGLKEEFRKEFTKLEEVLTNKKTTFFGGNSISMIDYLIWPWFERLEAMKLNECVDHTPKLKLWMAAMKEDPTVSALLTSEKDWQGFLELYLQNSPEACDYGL
# Assay: inhibitors of recombinant GSTO1, primary screen, counter-screen for RBBP9 inhibitor project, biochemical, fluorescence polarization (AID 1974);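 further: 0% = GSTO1-1 with DMSO and 100% = wells lacking GSTO1-1 enzyme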
# Conditions: recombinant GSTO1, activity-based probe fluorescence polarization; at 5.96 µM; stronger effect = higher value
row,Structure (SMILES),inhibition
1,CN1CCN(/N=C2/C(=O)Nc3ccc([N+](=O)[O-])cc32)CC1,37.1% (active)
2,O=C(Nc1cc(S(=O)(=O)N2CCOCC2)ccc1OCC(F)(F)F)c1ccc(N2CCCC2=O)cc1,6.19% (inactive)
3,O=C(NCc1ccccn1)c1ccc2nc(-c3ccco3)c(-c3ccco3)nc2c1,82.7% (active)
4,CC1=CC(C)(C)Nc2ccc(OC(=O)CN3C(=O)C4CCCCC4C3=O)cc21 (centres undefined),48.4% (active)
5,COc1ccc(-c2cnc(SCCNC(=O)c3ccc4c(c3)OCO4)[nH]2)cc1,-3.18% (inactive)
6,Cc1ccc2nc(NC(=O)C3CSC4(C)CCC(=O)N34)sc2c1 (centres undefined),1.93% (inactive)
7,CCN1C(=O)[C@@H]2[C@@H](c3ccc(-c4ccccc4)cc3)N3CCCC[C@@]3(C(=O)OC)[C@@H]2C1=O,-2.94% (inactive)
8,CC(C)Oc1ccc(C(CC(=O)N2CCOCC2)C(C)C)cc1 (centres undefined),10.3% (inactive)
9,CC1CCN(C(=O)COC(=O)c2cc(S(=O)(=O)N3CCOCC3)ccc2Cl)CC1,-3.67% (inactive)
10,Cc1ccc(N(Cc2cc(=O)[nH]c3ccccc23)C(=O)CCl)cc1,80% (active)
11,CCOC(=O)c1cnc2nc(SCc3ccccc3Cl)[nH]n2c1=O,-25.6% (inactive)
12,O=C(CSC(=S)N1CCOCC1)c1cc(Br)cc(Br)c1O,-51.7% (inactive)
13,COc1ccc(NC(=O)CN(C)C(=O)c2cccc(S(=O)(=O)N3CCN(c4ccccc4)CC3)c2)cc1,0.96% (inactive)
14,CCOc1ccc(NC(=O)CSc2nc3c(c(=O)n2-c2ccccc2OC)SCC3)cc1,9.5% (inactive)
15,CC(=O)C12CC(C)=C(C)CC1CC1C3CCC4=CC(=O)CCC4(C)C3CCC12C (centres undefined),0% (inactive)
16,CCCNC(=O)c1c(N)n(-c2ccc(S(N)(=O)=O)cc2)c2nc3ccccc3nc12,-3.18% (inactive)
17,OCC[C@H]1C[C@H](O)[C@@H](O)[C@]2(CCCCO2)O1,3.4% (inactive)
18,CC(C)N(Cc1ccccc1)C(=O)COC(=O)c1ccccc1SCC(=O)N1CCCC1,8.57% (inactive)
19,O=C(O)c1[nH]c2ccccc2c1C(c1cccc(O)c1)c1c(C(=O)O)[nH]c2ccccc12,50.4% (active)
20,CC(=O)c1ccc(-c2ccc(Cn3c(C)nc4cc(N)c(C)nc43)cc2)cc1,4.41% (inactive)
21,CN(C)CCc1c[nH]c2ccc(Cn3cncn3)cc12,4.56% (inactive)
22,COCC(=O)Nc1c(I)c(C(=O)NCC(O)CO)c(I)c(C(=O)N(C)CC(O)CO)c1I (centres undefined),3.24% (inactive)
23,CN1CCN(c2ccc(NC(=O)c3ccccc3)cc2)CC1,2.04% (inactive)
24,Cc1cccc(NC(=O)c2ccc(S(=O)(=O)N(C)CC3CCCO3)cc2)c1C (centres undefined),-5.06% (inactive)
